From PubChem BioAssay AID624117 (National Center for Advancing Translational Sciences (NCATS), 2012)
Records with an inconclusive call do not appear. Activity calls are given as the source filed them. Calls come from the whole dose curve; as a rule, active = well fitted curve in the direction sought with a large enough effect; inconclusive = small, poorly fitted or top-dose-only effect, or another doubt; inactive = no such curve, though single readings can be large or run the other way.

Experiment: qHTS Assay for Rab9 Promoter Activators: Hit Validation Using Renilla Luciferase Read-Out
Conditions: Huh7 NPC1 promoter Renilla luciferase reporter, 24 h; series mostly up to 76.9 µM
From the text: Niemann Pick Type C (NPC) is a rare neurodegenerative lipidosis that is characterized by lipid storage in the endosomal/lysosomal system. Treatment modalities for this devastating disease are currently non-existent due to the severe obstacles associated with accessing the central nervous system with proteins or genes. The majority of mutations causing NPC disease are missense mutations that are distributed throughout the length of the NPC1 protein, with the most prevalent being the I1061T allele. Although NPC1 mutant proteins may be functional, they are typically trapped in the ER due to misfolding. […] We have developed and optimized a cell based renilla luciferase reporter assay in 1536 well format for the identification of up-regulators of the mutant NPC1 promoter. This assay presents data on the validation of hits from the primary screen, which used a firefly luciferase read-out. NIH Chemical Genomics Center [NCGC] NIH Molecular Libraries Probe Production centers Network [MLPCN] MLPCN Grant: MH089375 Assay Submitter (PI): Yiannis A. Ioannou
Huh7 cells stably expressing NPC promoter-luciferase will be seeded at 1,500 cells/well in 5 uL in 1,536-well white opaque plates with 23 nL/well of compound in DMSO solution. The assay plates will be incubated at 37 deg C for 24 hours, after which 3 uL/well BriteLite plus luciferase detection reagent mixture (Perkin Elmer) will be added. Luminescence signal will be measured in a ViewLux plate reader (Perkin Elmer) after a 10 minute incubation at the room temperature.
In the case of Cc1cccn2c(NCC3CCCO3)c(C(C)C)nc12 (stereo not given), the outcome was “inactive”. In the case of O=C1c2ccccc2C(=O)N1Cc1nc2ccccc2c(=O)n1-c1cccnc1, the outcome was “inactive”. With CN1CCc2cc3c(c4c2C1Cc1ccccc1-4)OCO3 (stereo not given) the outcome was “inactive”. With COc1cccc(CCNCc2ccc(SC)cc2)c1 the outcome was “inactive”. In the case of CCC(=NCc1cccnc1)c1c(O)n(-c2ccccc2)c(=O)[nH]c1=O, the outcome was “inactive”.
